Data reported in PubChem BioAssay AID624168 (Sanford-Burnham Center for Chemical Genomics, 2012).
Screen size: about 360,000 compounds; about 800 (0.22%) were called active. The sample holds actives, similar compounds and a random draw of the others, so the mix is not that of the screen. Values without a mark were called inactive.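 How the source made its calls: active means activation of at least 8% versus controls, or a plate z-score of at least 8; inactive means the rest.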

experiment: compounds raising alpha-dystroglycan glycosylation – uHTS, Pro5-aDG cells, AlphaScreen, primary screen (AID 624168); conditions: alpha-DG glycosylation AlphaScreen (IIH6), at 10 µM, hits give high values, 0% Pro5, 100% B10-LARGE cell signal;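 further: Pro5 are CHO cells carrying HIG-tagged alpha-DG that lacks glycosylation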

| SMILES | activation |
| --- | --- |
| CC(=O)Oc1cccc(N2C(=O)C3CC=C(Cl)CC3C2=O)c1 (stereo unspecified) | 2.9% (active) |
| CC(OC(=O)C1CC(=O)N(Cc2ccccc2)C1)C(=O)Nc1ccccc1[N+](=O)[O-] (stereo unspecified) | 0.2% |
| CC(C)N(C(=O)CSc1nc(COc2ccccc2)nc2ccccc12)C(C)C | 0.2% |
| Cc1cccc(C)c1NC(=O)N1CC=C(n2c(=O)[nH]c3ccccc32)CC1 | 0.1% |
| O=C(N1CCCCC1)N1CCN(C(=O)N2CCCCC2)CC1 | -0.2% |
| CCn1cc(CN2CCC(C(=O)Nc3cccc(-c4cccc(Cl)c4)c3)CC2)c(C)n1 | 7.1% (active) |
| O=S(=O)(c1ccc(Br)cc1)N1CCC(c2nc3ccccc3[nH]2)CC1 | 0.7% |
| Cc1cccc(CN2CCC(CNC(=O)Nc3ccc(F)c(Cl)c3)CC2)c1 | 5.2% (active) |
| CC(C)[C@@H](C(=O)O)N(Cc1cccc(CN([C@H](C(=O)O)C(C)C)S(C)(=O)=O)c1)S(C)(=O)=O | -0.1% |
| O=S(=O)(c1ccc2ccccc2c1)N1CCN(S(=O)(=O)N2CCOCC2)CC1 | 0.1% |
| CCN(CC(=O)NCc1ccc(Cl)cc1)C(=O)CSc1ccccc1 | 0% |
| COc1ccc(CC(=O)Nc2nc(-c3ccc(F)c(F)c3)cs2)cc1OC | 2.7% (active) |
| COc1ccc(CCNC(=O)c2ccc(CS(=O)(=O)c3ccc(Br)cc3)o2)cc1OC | -0.2% |
| O=C(Cn1c(=O)sc2ccccc21)Nc1ccc2c(c1)OCCO2 | 0.4% |
| COCCN(C(=O)C(C)C)c1nnc(-c2ccc(C(C)(C)C)cc2)s1 | 0.5% |
| COc1c(C)cc(C(O)c2ncc(-c3cccc(C(F)(F)F)c3)[nH]2)cc1C (stereo unspecified) | 0.3% |
| O=C(Nc1cc(S(=O)(=O)Nc2ccc(Cl)cc2)ccc1O)c1ccc(F)cc1F | 0.4% |
| O=C1CC(c2cccc(Br)c2)C2=C(CCCC2=O)N1 (stereo unspecified) | 0% |
| O=C(NCc1cccnc1)c1ccc(CS(=O)(=O)c2ccc(Br)cc2)o1 | -0.2% |
| CCOc1ccc(CCNC(=O)CCc2nnc3ccc(N4CCCC4)nn23)cc1OCC | 0.3% |
| CCOc1ccc(C(=O)Nc2cccc(SC)c2)cc1 | 0.3% |
| CCCN(CCC)C(=O)C1c2ccccc2Oc2ccccc21 | 0.2% |
| COc1ccc(-c2oc(/N=C/N3CCCC3)c(C#N)c2-c2ccc(OC)cc2)cc1 | 0.1% |
| O=C(NC(c1ccc(Cl)cc1)c1cnccn1)C1CCN(Cc2ccc(Cl)cc2)CC1 (stereo unspecified) | 0.1% |
| COc1ccc(C)cc1NC(=O)CN(C)S(=O)(=O)c1ccc2c(c1)n(C)c(=O)c(=O)n2C | -0.2% |
| Cc1c(C(=O)N(C)CCc2cnn(C)c2)oc2c(F)cccc12 | 0.2% |
